Test results published in PubChem BioAssay (NCATS).
Inconclusive results are not listed. Unmarked numbers belong to inactive results. Active and inactive are the calls of the source. The call rests on the fitted dose curve.

target: Vitamin D3 receptor (Homo sapiens) (UniProt P11473); experiment: qHTS assay for small molecule agonists of vitamin D receptor signaling (AID 588543); settings: HEK293T VDR-UAS-bla, beta-lactamase ratio, 16 h; series mostly up to 76.8 µM; activation: at the top concentration
Text: NIH Chemical Genomics Center [NCGC]
U.S. Environmental Protection Agency [EPA]
National Institutes of Environmental Health Sciences [NIEHS]
National Toxicology Program [NTP]
The Vitamin D receptor (VDR) is a member of nuclear hormone receptor superfamily and it plays a critical role in calcium homeostasis and bone metabolism. It plays a role in inducing cell differentiation, inhibiting cell growth and in thrombogenicity. So, VDR that mediates these effects represents a pharmacological target in prevention and treatment of hyperproliferative malignancies, such as cancer and psoriasis, cardiovascular, immunological, inflammatory and renal diseases etc.
NCGC Assay Protocol Summary
Using a beta-lactamase reporter-gene under control of Vitamin D receptor (VDR) response element, a cell-based assay [GeneBLAzer (VDR -UAS-bla assay developed by Invitrogen] was used to measure VDR ligands signaling. GeneBLAzer VDR -UAS-bla HEK293T cells were used with assay medium containing 2% charcoal-stripped FBS. The assay was performed in clear bottom black Greiner 1536-well plates. 1-alpha,25-Dihydroxy vitaminD3 was used as a positive control in the screen. Library compounds were measured for their ability to stimulate the reporter gene activity. Compounds were screened in a titration series in 1536-well format. The fluorescence intensity (405 nm excitation, 460/530 nm emission) was measured using an EnVision plate reader. Data was normalized relative to 1-alpha,25-Dihydroxy vitaminD3 control (50 nM, 100%) and DMSO only wells (basal, 0%). Concentration-response titration points for each compound were fitted to the Hill equation yielding concentrations of half-maximal stimulation (EC50) and maximal response (efficacy) values.
qHTS protocol for VDR beta-lactamase assay in agonist mode
[Step] [Parameter] [Value] [Description]
1. Reagent; 6 uL; 2000 cells/well
2. Incubation; 37 C for 5 hrs
4. Controls (1-alpha,25-Dihydroxy vitaminD3); 23 nL,
- Final concentrations of 50 nM and 15 nM in two columns
5. Incubation; 37 C for 16 hrs
6. Detection reagent; 1 uL of CCF4-dye
7. Incubation; RT for 2 hrs
8. Detection; Fluorescence; Envision plate reader

Sequence of Vitamin D3 receptor (Homo sapiens) (P11473 whole entry, looked up): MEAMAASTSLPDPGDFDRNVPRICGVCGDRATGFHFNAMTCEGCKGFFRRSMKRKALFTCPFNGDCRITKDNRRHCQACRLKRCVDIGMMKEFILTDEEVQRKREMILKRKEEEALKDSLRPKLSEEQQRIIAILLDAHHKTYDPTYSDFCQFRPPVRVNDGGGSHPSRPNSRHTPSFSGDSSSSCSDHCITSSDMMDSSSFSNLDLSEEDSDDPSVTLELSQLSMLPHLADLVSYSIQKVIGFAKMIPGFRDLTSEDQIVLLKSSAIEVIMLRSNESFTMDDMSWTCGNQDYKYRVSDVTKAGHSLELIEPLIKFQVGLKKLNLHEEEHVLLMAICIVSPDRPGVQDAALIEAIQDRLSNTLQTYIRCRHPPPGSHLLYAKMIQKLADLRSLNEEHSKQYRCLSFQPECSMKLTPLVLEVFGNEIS

SMILES | outcome | activation
Nc1ncn([C@@H]2O[C@H](CO)[C@@H](O)[C@H]2O)c(=O)n1 | inactive | –
O=C(O)CCCCCCCC(=O)O | – | 6.89%
CC(=O)[C@@]1(O)CC[C@H]2[C@@H]3CCC4=CC(=O)CC[C@]4(C)[C@H]3CC[C@@]21C | – | -3.92%
Cc1ccc(S(=O)(=O)NC(=O)NN2CCCCCC2)cc1 | – | 5.36%
COc1cc(Cc2cnc(N)nc2N)cc(OC)c1OC | – | -0.668%
C[C@]12C=CC(=O)C=C1CC[C@H]1[C@@H]3C[C@@H](O)[C@](O)(C(=O)CO)[C@@]3(C)C[C@H](O)[C@@]12F | – | -2.09%
C[C@]12CCC(=O)C=C1CC[C@@H]1[C@@H]2C(=O)C[C@@]2(C)[C@H]1CC[C@]2(O)C(=O)CO | – | -3.75%
CN=C(NC#N)NCCSCc1nc[nH]c1C | – | -0.174%
CC(C)(Oc1ccc(CCNC(=O)c2ccc(Cl)cc2)cc1)C(=O)O | – | -2.42%
CCCCNC(=O)NS(=O)(=O)c1ccc(C)cc1 | inactive | –
O=c1[nH]c(=O)n([C@H]2C[C@H](O)[C@@H](CO)O2)cc1Br | – | 3.81%
